Test results as given in PubChem BioAssay (NCI).
Compounds without any hit were thinned out: in the full panel of roughly 83,000, 20% have a hit.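 For each line, cells grew in 96-well plates with the test compound present at a single concentration for 48 hours.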 Activity calls are given as the source filed them. The calls were made as follows: active = growth percent below 10; inactive = the rest.

Columns and labels:
Assay in all cases: NCI-60 one-dose screen, 48 h (100 = growth as untreated, 0 = no growth, -100 = all killed)
Details in all cases: 10 µM unless noted
SR leukemia = test system: SR leukemia
RPMI-8226 leukemia = test system: RPMI-8226 leukemia
OVCAR-4 ovarian = test system: OVCAR-4 ovarian
SK-OV-3 ovarian = test system: SK-OV-3 ovarian
IGROV1 ovarian = test system: IGROV1 ovarian
OVCAR-3 ovarian = test system: OVCAR-3 ovarian
HS 578T breast = test system: HS 578T breast
NCI/ADR-RES ovarian = test system: NCI/ADR-RES ovarian
T-47D breast = test system: T-47D breast
BT-549 breast = test system: BT-549 breast
MDA-MB-435 melanoma = test system: MDA-MB-435 melanoma
SW-620 colon = test system: SW-620 colon
MCF7 breast = test system: MCF7 breast
HCT-116 colon = test system: HCT-116 colon
KM12 colon = test system: KM12 colon
OVCAR-8 ovarian = test system: OVCAR-8 ovarian
OVCAR-5 ovarian = test system: OVCAR-5 ovarian
HCC-2998 colon = test system: HCC-2998 colon

Measured: growth

CC(C)[C@@]12C[C@@H](OC(=O)C3CO3)[C@@](C)(O1)[C@@H]1CC[C@@H](C)[C@H]1[C@@H]2OC(=O)/C=C/c1ccccc1 (stereo partly drawn)
inactive: SR leukemia 74.6% | RPMI-8226 leukemia 89.1% | OVCAR-4 ovarian 111% | SK-OV-3 ovarian 76.9% | IGROV1 ovarian 74.6% | OVCAR-3 ovarian 90.4% | NCI/ADR-RES ovarian 59.4% | T-47D breast 58.8% | BT-549 breast 77.1% | MDA-MB-435 melanoma 109% | SW-620 colon 98.3% | MCF7 breast 85.7% | HCT-116 colon 85.9% | KM12 colon 99.7%
active: HS 578T breast -21.2%

c1ccc(CCn2cccc2)nc1
inactive: SR leukemia 75.2% | OVCAR-8 ovarian 102% | OVCAR-5 ovarian 103% | OVCAR-4 ovarian 113% | SK-OV-3 ovarian 107% | IGROV1 ovarian 121% | OVCAR-3 ovarian 101% | HS 578T breast 120% | NCI/ADR-RES ovarian 105% | T-47D breast 94.7% | BT-549 breast 106% | MDA-MB-435 melanoma 114% | SW-620 colon 117% | MCF7 breast 101% | HCT-116 colon 101% | HCC-2998 colon 96.7% | KM12 colon 103%

CCN1C(=O)N(CC)C2C1NN=c1s/c(=C\c3ccc(Br)cc3)c(=O)n12 (stereo not drawn)
inactive: SR leukemia 14% | OVCAR-5 ovarian 35.1% | OVCAR-4 ovarian 65.7% | SK-OV-3 ovarian 16.1% | IGROV1 ovarian 13.3% | HS 578T breast 54% | T-47D breast 54.3% | BT-549 breast 18.2% | SW-620 colon 23.1% | HCC-2998 colon 10.2%
active: OVCAR-8 ovarian 2.86% | OVCAR-3 ovarian 3.78% | NCI/ADR-RES ovarian 5.64% | MDA-MB-435 melanoma -13.6% | MCF7 breast 1.61% | HCT-116 colon 5.14% | KM12 colon 6.77%

O=c1c2cc(Br)cc(Br)c2nc(-c2ccc(Cl)cc2)n1/N=C\c1ccccc1F
active: OVCAR-4 ovarian -9.05%
inactive: SR leukemia 81% | OVCAR-8 ovarian 47% | OVCAR-5 ovarian 64.8% | SK-OV-3 ovarian 49.6% | IGROV1 ovarian 39.1% | OVCAR-3 ovarian 56.4% | HS 578T breast 60.8% | NCI/ADR-RES ovarian 53.7% | T-47D breast 69.7% | BT-549 breast 88.3% | MDA-MB-435 melanoma 81.2% | SW-620 colon 82.5% | MCF7 breast 56.1% | HCT-116 colon 32.8% | HCC-2998 colon 85.4% | KM12 colon 72.2%

CCCCCCCC/C=C/CCCCCCCC1=NC(C)(C)CN1C(C)C
inactive: OVCAR-5 ovarian 58.1% | OVCAR-4 ovarian 18.9% | SK-OV-3 ovarian 55.4% | BT-549 breast 60.9%
active: SR leukemia -46.7% | OVCAR-8 ovarian -20.8% | IGROV1 ovarian -29.9% | OVCAR-3 ovarian -55.7% | HS 578T breast 6.92% | NCI/ADR-RES ovarian -6.48% | T-47D breast -29.2% | MDA-MB-435 melanoma -58.3% | SW-620 colon -69.8% | MCF7 breast -60.5% | HCT-116 colon -74.8% | HCC-2998 colon -91.8% | KM12 colon -77.1%

COc1cc(C2CC(c3ccc(Cl)cc3)=NN2C(C)=O)ccc1Oc1nc2c(c(=O)n(C)c(=O)n2C)n1C (stereo not drawn)
inactive: SR leukemia 78.5% | OVCAR-8 ovarian 92.2% | OVCAR-5 ovarian 108% | OVCAR-4 ovarian 67.9% | SK-OV-3 ovarian 112% | IGROV1 ovarian 82.3% | OVCAR-3 ovarian 102% | HS 578T breast 80.5% | NCI/ADR-RES ovarian 61.6% | T-47D breast 76.8% | BT-549 breast 83.2% | MDA-MB-435 melanoma 64.1% | SW-620 colon 98.1% | MCF7 breast 70.2% | HCT-116 colon 85.5% | HCC-2998 colon 87.3% | KM12 colon 78.2%

CC(C)c1ccc(-c2cnc3nonc3n2)cc1
active: SR leukemia 6.91% | BT-549 breast 7.62%
inactive: OVCAR-8 ovarian 36.6% | OVCAR-5 ovarian 37.6% | OVCAR-4 ovarian 59.5% | SK-OV-3 ovarian 82.4% | IGROV1 ovarian 54.4% | OVCAR-3 ovarian 15.6% | HS 578T breast 77.6% | NCI/ADR-RES ovarian 19.9% | T-47D breast 42.5% | MDA-MB-435 melanoma 23.7% | SW-620 colon 29.8% | MCF7 breast 11.5% | HCT-116 colon 10.2% | HCC-2998 colon 61.1% | KM12 colon 31.2%

COc1ccc2c(c1)N(Cc1ccc(Cl)cc1)CCC2N1CCCC1=O (stereo not drawn)
inactive: SR leukemia 34.2% | OVCAR-8 ovarian 50% | OVCAR-5 ovarian 66% | OVCAR-4 ovarian 34% | SK-OV-3 ovarian 43.4% | IGROV1 ovarian 13.2% | OVCAR-3 ovarian 43.8% | HS 578T breast 10.7% | NCI/ADR-RES ovarian 53.3% | T-47D breast 31.5% | BT-549 breast 16.1% | MDA-MB-435 melanoma 46.2% | SW-620 colon 72.1% | MCF7 breast 35.5% | HCT-116 colon 55.1% | HCC-2998 colon 49.7% | KM12 colon 50.4%

CC(C)(CCc1ccccn1)C(=O)CCCc1ccccn1
inactive: SR leukemia 90.9% | OVCAR-8 ovarian 105% | OVCAR-5 ovarian 103% | OVCAR-4 ovarian 111% | SK-OV-3 ovarian 108% | IGROV1 ovarian 108% | OVCAR-3 ovarian 110% | HS 578T breast 111% | NCI/ADR-RES ovarian 106% | T-47D breast 95.2% | BT-549 breast 105% | MDA-MB-435 melanoma 109% | SW-620 colon 106% | MCF7 breast 98.6% | HCT-116 colon 93.9% | HCC-2998 colon 107% | KM12 colon 106%

COc1cc(-c2nn(C(=O)NCCN3CCN(C)CC3)cc2-c2ccncc2)ccc1Cl
inactive: SR leukemia 77.5% | OVCAR-8 ovarian 24.5% | OVCAR-5 ovarian 84.6% | OVCAR-4 ovarian 78% | SK-OV-3 ovarian 55.1% | IGROV1 ovarian 75% | OVCAR-3 ovarian 97.2% | HS 578T breast 76.9% | NCI/ADR-RES ovarian 82.4% | T-47D breast 62.2% | BT-549 breast 88.1% | MDA-MB-435 melanoma 80.4% | SW-620 colon 111% | MCF7 breast 76.5% | HCT-116 colon 76.9% | HCC-2998 colon 93.7% | KM12 colon 96.4%

Clc1ccc(-c2cnc3nonc3n2)s1
active: MDA-MB-435 melanoma -10.6%
inactive: SR leukemia 38.4% | OVCAR-8 ovarian 67.3% | OVCAR-5 ovarian 91.5% | OVCAR-4 ovarian 89.9% | SK-OV-3 ovarian 98.1% | IGROV1 ovarian 71.3% | OVCAR-3 ovarian 23.1% | HS 578T breast 90.3% | NCI/ADR-RES ovarian 98.5% | T-47D breast 58.4% | BT-549 breast 93.8% | SW-620 colon 82.6% | MCF7 breast 38.7% | HCT-116 colon 67% | HCC-2998 colon 109% | KM12 colon 77.1%

CN1C(=O)N(C)C2C1NN=c1s/c(=C\c3ccc(Br)cc3)c(=O)n12 (stereo not drawn)
active: OVCAR-3 ovarian 0.921% | MDA-MB-435 melanoma -50.4%
inactive: SR leukemia 13.5% | OVCAR-8 ovarian 33.7% | OVCAR-5 ovarian 56.8% | OVCAR-4 ovarian 61.6% | SK-OV-3 ovarian 29.5% | IGROV1 ovarian 48.1% | HS 578T breast 11.6% | NCI/ADR-RES ovarian 17% | T-47D breast 28.7% | BT-549 breast 50.8% | SW-620 colon 20% | MCF7 breast 13.4% | HCT-116 colon 25% | HCC-2998 colon 53% | KM12 colon 23.3%

CN1C(=O)C(C2=NNC(c3ccccc3C(=O)O)C2)C(=O)N(C)C1=O (stereo not drawn)
inactive: SR leukemia 101% | OVCAR-8 ovarian 103% | OVCAR-5 ovarian 94.6% | OVCAR-4 ovarian 99% | SK-OV-3 ovarian 90.9% | IGROV1 ovarian 106% | OVCAR-3 ovarian 110% | HS 578T breast 93.6% | NCI/ADR-RES ovarian 108% | T-47D breast 87.4% | BT-549 breast 104% | MDA-MB-435 melanoma 104% | SW-620 colon 99.7% | MCF7 breast 99.7% | HCT-116 colon 99.4% | HCC-2998 colon 117% | KM12 colon 104%

O=[N+]([O-])c1ccc(N/N=C/c2ccccc2O)nc1
inactive: SR leukemia 14.8% | OVCAR-8 ovarian 24.3% | OVCAR-5 ovarian 60.9% | OVCAR-4 ovarian 39.3% | SK-OV-3 ovarian 32.7% | IGROV1 ovarian 18.6% | OVCAR-3 ovarian 69.1% | HS 578T breast 79.7% | NCI/ADR-RES ovarian 21.3% | T-47D breast 24% | BT-549 breast 47.8% | MDA-MB-435 melanoma 46.8% | SW-620 colon 52.6% | MCF7 breast 16.8% | HCT-116 colon 22.3% | HCC-2998 colon 14.7% | KM12 colon 27%

O=C(/C=C/c1cn(-c2ccccc2)nc1-c1ccccc1)OCc1cn(-c2cccc([N+](=O)[O-])c2)nn1
inactive: SR leukemia 87.4% | OVCAR-8 ovarian 82.6% | OVCAR-5 ovarian 94.1% | OVCAR-4 ovarian 83.3% | SK-OV-3 ovarian 83.5% | IGROV1 ovarian 98.2% | OVCAR-3 ovarian 96.8% | HS 578T breast 89.9% | NCI/ADR-RES ovarian 95.4% | T-47D breast 78.2% | BT-549 breast 94.7% | MDA-MB-435 melanoma 94% | SW-620 colon 90.6% | MCF7 breast 86.8% | HCT-116 colon 82.3% | HCC-2998 colon 96.7% | KM12 colon 98.6%

N/C(=N\OC(=O)c1ccccc1)C(C(=O)NOC(=O)c1ccccc1)C1CCCCC1 (stereo not drawn)
inactive: RPMI-8226 leukemia 41.5% | OVCAR-4 ovarian 72.8% | SK-OV-3 ovarian 108% | OVCAR-3 ovarian 66.9% | HS 578T breast 26.7% | NCI/ADR-RES ovarian 45.2% | T-47D breast 72.1% | BT-549 breast 74.4% | MDA-MB-435 melanoma 38.9% | SW-620 colon 82.1% | MCF7 breast 65.6% | HCT-116 colon 36.7% | HCC-2998 colon 98% | KM12 colon 19.9%
active: SR leukemia 4.57% | IGROV1 ovarian -56.2%

O=[N+]([O-])c1ccc(N/N=C\c2ccc(O)cc2O)nc1
inactive: SR leukemia 15.3% | OVCAR-8 ovarian 25.4% | OVCAR-5 ovarian 57.9% | OVCAR-4 ovarian 40% | SK-OV-3 ovarian 25.8% | IGROV1 ovarian 28.7% | OVCAR-3 ovarian 74.8% | HS 578T breast 90.8% | NCI/ADR-RES ovarian 20.6% | T-47D breast 38.5% | BT-549 breast 38% | MDA-MB-435 melanoma 45% | SW-620 colon 56.4% | MCF7 breast 27.4% | HCT-116 colon 21.3% | HCC-2998 colon 10.6% | KM12 colon 29.2%

Cc1ccc(NC(=O)c2cc(NCc3cc(O)ccc3O)ccc2O)cc1
inactive: SR leukemia 20.3% | OVCAR-8 ovarian 81.8% | OVCAR-5 ovarian 125% | OVCAR-4 ovarian 89.1% | SK-OV-3 ovarian 98.6% | IGROV1 ovarian 97.9% | OVCAR-3 ovarian 71% | HS 578T breast 86.4% | NCI/ADR-RES ovarian 95.8% | T-47D breast 75.6% | BT-549 breast 63.8% | MDA-MB-435 melanoma 106% | SW-620 colon 106% | MCF7 breast 75.7% | HCT-116 colon 97% | HCC-2998 colon 106% | KM12 colon 91%
